Measurements as given in PubChem BioAssay AID651724 (National Center for Advancing Translational Sciences (NCATS), 2012).
Hit rate of the full screen: of about 340,000 compounds, about 1,700 (0.5%) were called active. Inconclusive results (about 2%) are left out. Rule as the data show it: active = activity change below about -65%; inconclusive = mostly about -30% to -63%; inactive = weaker than that. The list comes from a sample in which actives are over-represented; it also holds similar structures and randomly drawn compounds.
% is scaled to controls: 0 for no effect and ±100 for the full control effect.

These compounds were tested on CtBP / adenovirus E1A interaction (AlphaScreen) (assay: qHTS Assay for Inhibitors of the CtBP/E1A Interaction). Details: AlphaScreen GST-E1A/His-CtBP binding, 1536-well; stronger effect = lower value.
Procedure, shortened: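 GST-E1A and His-tagged CtBP (125 nM each as 5X stock) were preincubated with pin-transferred compound for 2 h at 37 °C in the dark, then glutathione donor and nickel acceptor beads were added for 1 h before AlphaScreen reading.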
For O=C(COc1ccccc1F)NC1CC1, the activity change was 8.72% (inactive).
With COc1ccc(NC(=O)CCNC(=O)Cn2cnc3sc4c(c3c2=O)CCCC4)cc1OC the activity change was 0.477% (inactive).
In the case of CC(C)c1c(C(=O)N/N=C/c2ccccc2C(=O)O)nnn1-c1nonc1N, the activity change is reported as 18.7% (inactive).
With COc1cccc(NC(=S)NCCCN2CCOCC2)c1 the activity change was 5.66% (inactive).
O=C(Nc1ccc(Cl)cc1)C1Cc2c(-c3ccc4c(c3)OCO4)ccnc2O1 (stereo unspecified) was tested, and the activity change was -5.12% (inactive).
For CC(C)N=C1CCCC1C(=S)SSC(=S)C1CCCC1=NC(C)C (stereo unspecified), the activity change was -5.04% (inactive).
In the case of C[C@H]1CN([C@@H](C)CO)S(=O)(=O)c2ccc(Br)cc2O[C@H]1CN(C)C(=O)c1cnccn1, the activity change is reported as 0.784% (inactive).
O=S1(=O)CCN(Cc2ccccc2)CC1 was tested, and the activity change was 7.73% (inactive).
With COc1cccc(CNc2nc(NCc3ccccc3OC)nc3ccsc23)c1 the activity change was -7.75% (inactive).
With Cc1ccc(C(=O)NNC(=O)c2ccncc2)cc1S(=O)(=O)N1CCCCC1 the activity change was -2.42% (inactive).
O=C(CSc1nc2ccccc2o1)N1CCN(c2ccccc2)CC1 was tested, and the activity change was -3.28% (inactive).
In the case of Cc1cc([N+](=O)[O-])ccc1NC1CCCC1, the activity change is reported as -0.0944% (inactive).
For Oc1ccc(N=Nc2nccs2)c(O)c1, the activity change was -92.5% (active).
With Cc1ccccc1C#CC1=CC(=O)CC(C)(C)C1 the activity change was 5.53% (inactive).
With O=C(Cn1ncc2c3ccccc3n(Cc3ccccc3)c2c1=O)NCc1ccccn1 the activity change was -0.706% (inactive).
Cc1ccc(Nc2cc(C)nc3c(C)ccc([N+](=O)[O-])c23)cc1 was tested, and the activity change was -66.7% (active).
In the case of Cc1ccc(S(=O)(=O)N2CCC(=O)N([C@H](COCc3ccccc3)C(C)C)CC2)cc1, the activity change is reported as 3.58% (inactive).
In the case of O=C(CSc1nc2cccc(F)c2c(=O)n1-c1ccccc1)Nc1ccc2c(c1)CCC2, the activity change is reported as 8.09% (inactive).
Cc1cc(=O)oc2c(C)c(OCC(=O)NCCN3CCOCC3)ccc12 was tested, and the activity change was 0.132% (inactive).
In the case of CCOc1cccc(/C=N/NC(=S)NCCN2CCOCC2)c1O, the activity change is reported as -80.7% (active).
With Cc1cc(Nc2ccc(C(=O)N3CCCCC3)cc2)c2cccc(C)c2n1 the activity change was 1.83% (inactive).
Cc1ccc(C(=O)N/C(=C\c2cccs2)C(=O)NCCc2ccccn2)cc1C was tested, and the activity change was -19.9% (inactive).
With COc1cccc(OCc2cc(/C=N/NC(=O)c3nc(Cl)c(Cl)c(N)c3Cl)ccc2OC)c1 the activity change was 7.69% (inactive).
With O=C(NCCCc1ccccc1)C(=O)NCC1OCCN1S(=O)(=O)c1ccccc1 (stereo unspecified) the activity change was 22.6% (inactive).
In the case of COc1ccccc1CNc1nc(Nc2ccccc2Cl)c2sccc2n1, the activity change is reported as -5.37% (inactive).
C[C@@H]1CN([C@@H](C)CO)C(=O)c2cc(Br)cnc2O[C@H]1CN(C)Cc1ccc(-c2ccccc2)cc1 was tested, and the activity change was -2.2% (inactive).
With CCCCN(C=O)c1c(CC)nc2c(OCCC3CCCCC3)cccn12 the activity change was -11% (inactive).
Cc1c(Cl)c([N+](=O)[O-])nn1Cc1ccc(C(=O)N/N=C\c2cc(Cl)ccc2O)o1 was tested, and the activity change was -70.3% (active).
For Cc1cc(Br)cn2c(Cc3ccccc3C(F)(F)F)c(C3CCCCC3)nc12, the activity change was -6.97% (inactive).
In the case of O=C(/C=C/c1ccccc1)Oc1coc(CSc2ncccn2)cc1=O, the activity change is reported as -92.2% (active).
In the case of Cc1cccc(-n2cnc(C(=O)Nc3cccnc3)c2)n1, the activity change is reported as 3.1% (inactive).
In the case of COc1ccc(Br)cc1/C=N/Nc1ccc(Cl)c(C(=O)O)c1, the activity change is reported as -2.31% (inactive).
O=C(COC(=O)COc1cc(Cl)c(Cl)cc1Cl)NC1CC1 was tested, and the activity change was -0.684% (inactive).
Nc1cccc(-c2cncc(N3CCN(Cc4ccccn4)CC3)n2)c1 was tested, and the activity change was 1.71% (inactive).
Cc1ccsc1C(=O)N/N=C/c1ccc([N+](=O)[O-])cc1 was tested, and the activity change was -4.19% (inactive).
In the case of C=CCC[C@@H](CCCCC)OC(=O)/C=C/[C@@H](O)[C@H](O)C[C@H](O)CC=C, the activity change is reported as -9.7% (inactive).
In the case of CCC(CC)C(C(=O)NC1CCCC1)N1CCN(c2cc(C)nc3ccccc23)CC1 (stereo unspecified), the activity change is reported as 3.39% (inactive).
In the case of CCOc1ccc(CCN2C(=S)N([C@@H](CC(C)C)CN3CCC[C@@H]3CN3C(=S)NC[C@@H]3Cc3ccc(O)cc3)C[C@@H]2CC(C)C)cc1, the activity change is reported as -10.9% (inactive).
COc1cccc(-c2cc3nc(NCCOc4ccccc4Cl)n(C)c(=O)c3s2)c1 was tested, and the activity change was 3.25% (inactive).
For Cc1ncc(CO)c(/C=N/NC(=O)c2cccc(S(=O)(=O)N3CCCC3)c2)c1O, the activity change was 0% (inactive).
In the case of CCOC(=O)C=Cc1ccc(C(=O)OCC)[nH]1, the activity change is reported as 1.94% (inactive).
In the case of COCOCCn1cc(CN2CCS(=O)(=O)N(Cc3ccc(-c4ccc(OC)cc4)cc3)C(CC(C)C)C2=O)nn1 (stereo unspecified), the activity change is reported as -1.08% (inactive).
Cc1cc([N+](=O)[O-])c(NC2CCCCC2)c([N+](=O)[O-])c1 was tested, and the activity change was -67.5% (active).
In the case of CC(C)n1ncc2c(C(=O)N3CCN(Cc4cccs4)CC3)cc(C3CC3)nc21, the activity change is reported as -9.59% (inactive).
Cc1cccc(C)c1NC(=S)N1CCCCCC1 was tested, and the activity change was 3.43% (inactive).
Cc1cc(NC(=O)CSc2nnc(-c3ccc(Cl)s3)o2)no1 was tested, and the activity change was -93.2% (active).
CCCCCNC(=O)Cc1ccc(OC)cc1 was tested, and the activity change was 12.5% (inactive).
With O=C(Nc1ccccc1)/C(=C\c1ccco1)NC(=O)c1ccco1 the activity change was 0.317% (inactive).
For Cc1cc(C(=O)N/N=C/c2cc([N+](=O)[O-])cc(C)c2O)n[nH]1, the activity change was -87.9% (active).
O=c1[nH][nH]c2c1[C@H](c1ccc(Cl)cc1)O[C@H](CCc1ccccc1)C2 was tested, and the activity change was 1.98% (inactive).
Cc1onc(-c2ccccc2)c1-c1nnc(COC(=O)c2ccc(N(C)C)cc2)o1 was tested, and the activity change was 2.13% (inactive).
With O=[N+]([O-])c1cccc(S(=O)(=O)NCc2ccccn2)c1 the activity change was 1.03% (inactive).
For COc1ccc(/C=N/NC(=O)c2ccncc2)cc1CN1CCCc2ccccc21, the activity change was 13.2% (inactive).
In the case of COc1ccc(/C=N\NC(=O)c2sc(N)nc2C)cc1OC, the activity change is reported as -68.1% (active).
For Oc1ccc(/C=N/Nc2ccc(C(F)(F)F)cn2)cc1O, the activity change was -14% (inactive).
O=C(NCc1ccco1)c1cccn2c(=O)c3c4c(sc3nc12)CCCC4 was tested, and the activity change was -12.2% (inactive).
With OC(c1ccccc1)c1nc(/C=C/c2ccc(C(F)(F)F)cc2)cs1 (stereo unspecified) the activity change was 7.85% (inactive).
COc1cc(C(=O)CCc2ccc3c(c2)OCO3)cc(OC)c1OC was tested, and the activity change was 2.78% (inactive).
With COc1ccc(C/C(C)=N/NC(=O)c2cc(C)oc2C)cc1 the activity change was 8.03% (inactive).
CCCNC(=O)C1(C)CCN(Cc2csc(-c3ccc(Cl)cc3)n2)C1 (stereo unspecified) was tested, and the activity change was -2.56% (inactive).
For O=C1c2ccccc2C(=O)N1CCCCCCN1C(=O)c2ccccc2C1=O, the activity change was 6.03% (inactive).
With CCc1ccc(/C=N/NC(=O)c2nnn(-c3nonc3N)c2CN2CCc3ccccc32)cc1 the activity change was -23.8% (inactive).
In the case of NC(c1csc(NC(=O)Nc2ccccc2Oc2ccccc2)n1)c1ccccc1Cl (stereo unspecified), the activity change is reported as -22.8% (inactive).
In the case of CCc1nc2c(OCc3ccc(Cl)cc3Cl)cccn2c1N(C)C(=O)C(C)C, the activity change is reported as -14.5% (inactive).
With Cc1ccc(CN2CCN(c3ncccn3)CC2)c(C)c1 the activity change was -0.239% (inactive).
Cc1ccccc1S(=O)(=O)NC(=O)C1(C)CCN1C(=O)C1(c2ccc(Cl)cc2)CC1 (stereo unspecified) was tested, and the activity change was 9.59% (inactive).
For C/C(CC(=O)Nc1ccc(N(C)C)cc1)=N\NC(=O)c1ccccc1F, the activity change was -8.83% (inactive).
For Cc1cccc(C)c1NC(=O)CN1CCN(c2ccc(F)cc2)CC1, the activity change was -4.18% (inactive).
CCOc1cc(/C=N/n2cnnc2)c(Br)cc1O was tested, and the activity change was -6.92% (inactive).
In the case of Cc1ccc(S(=O)(=O)N2C[C@H]3n4c(=O)ccc(=O)n4C[C@H](OC(=O)NC4CCCC4)[C@@]3(O)C2)cc1, the activity change is reported as 2.31% (inactive).
With COc1cncc(-c2cnc3sc(NCCc4ccccn4)nn23)c1 the activity change was -68.3% (active).
In the case of COc1ccc(Cc2nnc(N/N=C/c3ccccc3O)[nH]c2=O)cc1OC, the activity change is reported as -73.4% (active).
COc1ccc(C(C(=O)NCc2ccccc2)n2c(=O)c(-c3ccccc3)nc3ccccc32)cc1 (stereo unspecified) was tested, and the activity change was 0% (inactive).
CCc1nc2ccc(C(=O)Nc3cccc(OC)c3)cn2c1N(CCC(C)C)CCN(C)C was tested, and the activity change was -9.75% (inactive).
With CCN(CC)CCOc1ccc2c(c1)C(=NNC(=O)c1ccccn1)c1cc(OCCN(CC)CC)ccc1-2 the activity change was -70.2% (active).
COc1cccc(C(NC(C)=O)c2nc(-c3cnc4ccccc4c3)cs2)c1 (stereo unspecified) was tested, and the activity change was -20.3% (inactive).
Cc1cc(O)ccc1-c1cc(C(=O)NCc2cc(C(F)(F)F)cc(C(F)(F)F)c2)[nH]n1 was tested, and the activity change was 0.488% (inactive).
With COCOc1cccc(CN2CCC(C)(Oc3ccc(SC)cc3)C2)c1 (stereo unspecified) the activity change was -22.6% (inactive).
For O=[N+]([O-])c1ccc2nc(-c3ccccn3)[nH]c2c1, the activity change was -90.6% (active).
CC(C)NC(=O)C1(C)CCCCCN1C(=O)c1ccc(-c2ccccc2)cc1 (stereo unspecified) was tested, and the activity change was -11.1% (inactive).
In the case of Cc1ccc(C(=O)NC(=S)NCCN2CCOCC2)cc1, the activity change is reported as -5.38% (inactive).
Cc1cc([N+](=O)[O-])c(N2CCC[C@@H]2C(=O)O)c([N+](=O)[O-])c1 was tested, and the activity change was 4.03% (inactive).
With CCOC(=O)N1CCN(C(c2cccnc2)c2ccc3cccnc3c2O)CC1 (stereo unspecified) the activity change was -91.9% (active).
For COc1ccc(CC(=O)NCC(=O)N/N=C/c2cc(Br)ccc2OC)cc1, the activity change was -87.6% (active).
With CCCCn1nnnc1C(c1cc2ccccc2o1)N(C)Cc1ccc(Cl)c(Cl)c1 (stereo unspecified) the activity change was 13.3% (inactive).
In the case of Cc1cc(Cl)ccc1-c1nc(NCCN(C)C)nc2ccsc12, the activity change is reported as -3.67% (inactive).
With COc1ccc(CC(=O)N/N=C(\C)c2ccccn2)cc1 the activity change was -73.3% (active).
O=S(=O)(NCCOc1cccc2cccnc12)c1ccc(F)cc1 was tested, and the activity change was 6.61% (inactive).
For Cc1ccc(-n2ncc3c(Nc4cccc(C(=O)O)c4)ncnc32)cc1, the activity change was -74.4% (active).
With COc1ccc(C=C2CCC3C(CCCC34OCCO4)C2=O)cc1 (stereo unspecified) the activity change was -0.25% (inactive).
With CC(C)c1cccc(C(C)C)c1Nc1cn[nH]c1 the activity change was -13.7% (inactive).
